DAX1 inh-1: DAX1 (NR0B1) inhibitors on StAR promoter, primary screen, cell-based, luminescence, SF-1 (NR5A1), full-length DAX-1. inhibition, % at 6.8 µM. hit rate 1.1% among 370,000. HEK293T StAR-luciferase reporter, SF-1/DAX-1 repression relief;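 active = inhibition above the mean over all tested compounds plus 3 SD, cut at about 3.6% in these data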;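 note: 0% = DAX-1 cells with DMSO and 100% = cells lacking DAX-1 with DMSO; higher inhibition means more luminescence from relief of DAX-1 repression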
ssDAF-12 act: S. stercoralis DAF-12 nuclear receptor activators, primary screen, cell-based, luminescence, HEK293, GRIP1 co-expression, lit1-tk-luc; Nuclear hormone receptor DAF-12 (Strongyloides stercoralis); HEK293 ssDAF-12/GRIP1 lit1-tk-luc reporter; % of 3 µM dafachronic acid response; activation, % at 6.8 µM; hit rate 1% among 370,000; AID 652126, 2013;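 active = activation above the mean over all tested compounds plus 3 SD, cut at about 0.9% in these data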;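 note: 0% = DMSO-only wells and 100% = 3 µM delta7-dafachronic acid wells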
DAX1 inh-2: DAX1 (NR0B1) inhibitors, primary screen, cell-based, HEK293, Gal4-DAX1, luciferase luminescence. Nuclear receptor subfamily 0 group B member 1 (Homo sapiens), P51843. HEK293 Gal4-DAX1 luciferase reporter. inhibition, % at 6.75 µM. hit rate 0.99% among 340,000;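 active = inhibition above the mean over all tested compounds plus 3 SD, cut at about 4.2% in these data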;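 note: 0% = DAX1-transfected cells with DMSO and 100% = empty-vector control cells with DMSO; inhibition shows as a rise in luminescence from relieved DAX1 repression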
hgDAF12 agonist: H. glycines DAF-12 receptor agonists, primary screen, cell-based, luminescence, HEK293, GAL4 fusion, UAS-luciferase. HEK293 GAL4-hgDAF12 UAS-luciferase reporter, agonist luminescence; normalized to butyrate control. activation, % at 6.8 µM. Nuclear hormone receptor DAF-12 (Heterodera glycines), GAL4 fusion. AID 687014, 2013. hit rate 1.8% among 370,000;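 active = activation above a cutoff set at the mean of all screened compounds plus 3 SD, cut at about 10% in these data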;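 note: 0% = DMSO wells and 100% = sodium butyrate wells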
hcDAF12 agonist: H. contortus DAF-12 nuclear receptor activators, primary screen, cell-based, luminescence, HEK293, lit1-tk-luc reporter; HEK293 hcDAF-12 lit1-tk-luc reporter; 0% DMSO, 100% Δ7-dafachronic acid; activation, % at 6.8 µM; hit rate 1.4% among 370,000; AID 652067, 2013;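 active = activation above the mean of all tested compounds plus 3 SD, cut at about 5.5% in these data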;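 note: 100% = response to 3 µM Δ7-dafachronic acid high control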
AHR act: AHR activators, primary screen, cell-based, luminescence, luciferase reporter, human. AID 2796, 2010. AHR-responsive luciferase reporter cells. hit rate 2.5% among 320,000. activation, % at 5 µM. Aryl hydrocarbon receptor (Homo sapiens), P35869; in the data active = activation above about 47%;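 note: 0% = vehicle wells and 100% = reference agonist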
* marks the source's active call; other numbers are inactive results; x = not tested or not shown. Most compounds without a hit are left out; they make up all but 5.7% or so of the library.

SMILES | DAX1 inh-1 | ssDAF-12 act | DAX1 inh-2 | hgDAF12 agonist | hcDAF12 agonist | AHR act
CCCn1nnc(NC(=O)c2sc3ccccc3c2Cl)n1 | 2 | -1 | 1 | 5 | 1 | -2
O=C(O)/C=C/C(=O)Nc1ccc(-n2nccc2C(F)(F)F)cc1 | 0 | -1 | 4.2* | 2 | 1 | -3
c1cncc(-c2nc(NCCCn3ccnc3)c3ccccc3n2)c1 | -2 | -2 | 0 | 0 | -1 | 75*
CC(Oc1ccccc1)c1nnc(N)s1 (configuration not stated) | 0 | -1 | 0 | -1 | -1 | 0
Oc1[nH]c2ccc(Br)cc2c1N=Nc1ccc(F)cc1 | 0 | 0 | 1 | 3 | 5 | 62*
O=C(C1CCCO1)N1CCN(c2ccccn2)CC1 (configuration not stated) | 1 | -1 | 0 | 1 | 0 | -2
O=C(O)CSCC(=O)Nc1ccccn1 | 1 | -1 | 5.4* | 0 | -2 | -3
COC(=O)c1sccc1NC(=O)/C=C/c1ccc(Cl)cc1 | 0 | 0 | 0 | 5 | 3 | 54*
Cc1ccccc1NC(=O)c1ccc(Cl)c(NC(=O)c2ccncc2)c1 | 0 | -1 | 0 | 2 | 0 | 48*
CCOc1ccccc1Nc1cc(C)nc2nnnn12 | 0 | 1.0* | 0 | -1 | 1 | 12
COc1cc(/C=C/C(=O)N2CCN(C)CC2)cc(S(=O)(=O)N2CCc3ccccc32)c1OC | 0 | -1 | 0 | -3 | 0 | 2
O=c1/c(=C/c2ccc(O)c([N+](=O)[O-])c2)sc2nc3ccccc3n12 | 0 | -1 | x | 1 | -1 | x
COc1cc(CN(C(=S)NCC(=O)NC2CCCC2)C2CCCC2)cc(OC)c1OC | 0 | -1 | -1 | -2 | -1 | 0
O=C(O)c1ccc(S(=O)(=O)c2ccc3c(c2)C(=O)N(NC(=O)c2ccccc2)C3=O)cc1 | 2 | -1 | 1 | 12* | 1 | 3
CCCC(=O)N/N=C1\CS(=O)(=O)N(C)c2ccsc21 | 0 | 0 | 0 | 0 | 1 | 6
O=C(O)Cc1csc(NC(=O)c2ccco2)n1 | -1 | 0 | 0 | 2 | -1 | 4
O=C(Cn1cnc2ccccc2c1=O)c1ccccc1 | 1 | -1 | 1 | 3 | 1 | 48*
Cc1ccc(C(=O)Cn2cnc3ccccc3c2=O)cc1 | 2 | -1 | 2 | 6 | 1 | 8
CC(C)=CC(=O)NCC1CCN(C(=O)C(=O)c2cc3ccccc3o2)CC1 | 0 | 0 | x | -1 | 0 | x
Cc1nc(-c2ccncc2)sc1C(=O)Nc1ccc(Cl)cc1 | 0 | -2 | -1 | -3 | -1 | 65*
CC1CC(C)CN(S(=O)(=O)c2ccc3c(c2)CC(C)N3C(=O)C2CC2)C1 (configuration not stated) | -3 | -2 | -2 | -1 | -4 | 2
Cc1ccccc1Br | 0 | -2 | x | 0 | 0 | x
c1ccc(Nc2ccnc(Nc3ccccc3)n2)cc1 | 1 | 0 | 2 | 11* | 2 | 36
CC(/C=N/N1CCN(c2ccccc2)CC1)=C\c1ccccc1 | x | x | 0 | x | x | 0
NC(=O)CN1C(=O)NC2(CCCc3ccccc32)C1=O (configuration not stated) | 0 | -1 | 0 | -3 | -1 | -5

Compound activity (PubChem)
